Measurements from PubChem BioAssay AID430 (Sanford-Burnham Center for Chemical Genomics, 2006).
Among all 63,000 compounds or so, about 1,100 (1.7%) were called active. The sample as a whole holds a higher share of actives than the screen did. Potency and affinity values are given separately. A number with no mark means an inactive call. Cut-off read from the data, not from the text of the source: active = cytotoxicity above about 50%; inactive = the rest.

assay: HPDE-C7 pancreatic duct cell viability loss – fluorescence, HTS (AID 430); conditions: HPDE-C7 pancreatic duct cells viability, at 10 µM, active compounds read high;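 note: cells exposed to compound for 48 hours before viability readout; 0% = vehicle and 100% = reference cytotoxic drug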

SMILES	cytotoxicity
CCOC(=O)c1ccc(Oc2nc(NC)nc(SC)n2)cc1	-15.9%
CCn1c(CN2CCCCCC2=O)nnc1SCc1cnc(-c2ccccc2)s1	4.1%
COc1ccccc1NC(=O)c1cc2n(n1)C(C(F)(F)F)CC(c1ccc3c(c1)OCO3)N2 (stereo not drawn)	38.9%
Cc1ccc2c(CC(=O)NCc3ccco3)coc2c1C	64.7% (active)
COCCOC(=O)c1[nH]c2c(c1C)C(=O)CC(c1ccco1)C2 (stereo not drawn)	60.3% (active)
Cc1cc(NC(=O)CSc2nnc(-c3ccco3)n2Cc2ccco2)no1	-9.5%
Cn1c(=O)c2c(SCC(=O)N3CCC(Cc4ccccc4)CC3)nc(C3CC3)nc2n(C)c1=O	-3.8%
COC(=O)c1ccc(Nc2cc(C)nc3nc(C)nn23)cc1	5.7%
COc1cc(C)c(Br)cc1S(=O)(=O)N1CCOCC1	-9.6%
N#Cc1c(NC(=O)c2ccc(Br)o2)n(-c2ccccc2)c2nc3ccccc3nc12	54.7% (active)
Cc1cc(C)c(C#N)c(SCS(=O)Cc2ccccc2)n1 (stereo not drawn)	-16.4%
N#CC1=C(N)Oc2cc(N)ccc2C1C1CCCCC1 (stereo not drawn)	22.2%
COc1ccc(-n2nnnc2SCC(=O)c2cccc(OC)c2)cc1	6.3%
CCCc1ccc(Oc2cn[nH]c2-c2ccc(O)cc2O)cc1	44.2%
O=C(CSc1nnc(NCc2ccccc2)s1)c1ccco1	-4.8%
COc1cccc(C2=CC(c3ccccc3)n3nnnc3N2)c1 (stereo not drawn)	53.7% (active)
Nc1nonc1C(=O)NCCN=Cc1cc(Cc2ccccc2)cc(Br)c1O	87.2% (active)
CCOC(=O)Nc1ccc2c(c1)N(C(=O)CN1CCN(C)CC1)c1ccccc1S2	5.2%
CCCCC(=O)c1c(O)c2ccccc2oc1=O	9.3%
COc1cc(CC(=O)NCc2ccc3c(c2)OCO3)cc(OC)c1OC	-7.2%
CCN1CCN(c2ncc3c(n2)CC(c2ccc(OC)c(OC)c2)CC3=O)CC1 (stereo not drawn)	7.7%
C=CCn1c(SCC(=O)N2CCOCC2)nc2sc3c(c2c1=O)CCCC3	-1.2%
Cc1ccc(NC(=O)CC(O)(C(F)(F)F)C(F)(F)F)c(Br)c1	-3.8%
CC(C)(C)N1C(=O)Cc2c1nc(N)c1c(N)nc(N3CCCCC3CO)c(C#N)c21 (stereo not drawn)	54.6% (active)
CC1(C)OC(=O)N(c2ccccn2)C1(C)O (stereo not drawn)	2.3%

SMILES	cytotoxicity
CCOC(=O)C(C)Sc1nnc(Cn2c(=O)sc3ccccc32)n1-c1ccccc1 (stereo not drawn)	18.4%
C=CCn1c(=N)n(CC(=O)O)c2ccccc21	-15.2%
COc1ccc(-n2c(Cc3cccn3C)nnc2SCC(=O)Nc2nccs2)cc1	5.7%
c1ccc(-c2cc(N3CCCCC3)ncn2)cc1	-3.8%
N#C/C(C(N)=O)=c1/ccc2c(c1)N1C3=C(CCCC3)CC3CCCCC31N=2 (stereo not drawn)	77.9% (active)
O=C(Cn1cnnn1)Nc1ccccc1Cc1ccccc1	-2.5%
Cc1cc(C(=O)NCCCN2CCOCC2)n(-c2ccccc2)n1	1.2%
Cc1ccc(-n2ncc3c(N4CCCC4)ncnc32)c(C)c1	-2.3%
CC(=O)c1c(C)[nH]c(C(=O)N2CCN(c3ncccn3)CC2)c1C	2.1%
O=C(CSc1nnc(-c2cnccn2)n1Cc1ccco1)c1ccccc1	-4.8%
CCNc1nc(NC(C)C)nc(N(C#N)Cc2ccccc2)n1	6.3%
CC(C)N=c1cc2n(-c3ccc(Cl)cc3)c3ccccc3nc-2cc1Nc1ccc(Cl)cc1	83.5% (active)
c1ccc(C2=Nn3c(nnc3-c3n[nH]c4c3CCC4)SC2)cc1	8.7%
COc1ccc(N2CCN(c3oc(COc4ccccc4)nc3C#N)CC2)cc1	-8.8%
N=c1c2c(-c3ccccc3)c(-c3ccccc3)n(Cc3ccco3)c2ncn1CCN1CCOCC1	29.6%
COc1cccc(-c2nc(NCC3CCCO3)c3ccccc3n2)c1O (stereo not drawn)	52.2% (active)
O=C(CSc1nnc(C23CC4CC(CC(C4)C2)C3)o1)Nc1ccc(N2CCOCC2)c(Cl)c1	-10%
Cc1cc(C)n(-c2nnc3n2N=C(c2c[nH]c4ccccc24)CS3)n1	51.3% (active)
COc1ccccc1-c1cc(C(=O)Nc2c(F)cc(F)cc2Br)no1	-10.6%
CCOC(=O)c1c(CN2CCN(CCO)CC2)n(C)c2cc(Br)c(OC)cc12	77% (active)
CC1(C)Cc2nc3oc4c(=S)nc[nH]c4c3cc2CO1	-4.7%
COc1nc(-c2ccccc2)cc(C(F)(F)F)n1	-11.8%
Cn1cc(C(=O)NC2CCCCC2)c(=O)c2cc(S(=O)(=O)N3CCCC3)ccc21	6.5%
CCOc1cccc(C(=O)Nc2ccc(N3CCN(S(C)(=O)=O)CC3)cc2)c1	-6.2%
COc1ccc(N2C(=O)CSC23C(=O)Nc2ccccc23)cc1OC (stereo not drawn)	-18.4%

SMILES	cytotoxicity
O=C(O)C1C2C=CC3(CN(Cc4ccco4)C(=O)C13)O2 (stereo not drawn)	-6.3%
CC(=O)CSc1ncnc2nc[nH]c12	5.4%
C/C=C/c1ccc(OC)c(OC(C)=O)c1	-5.1%
CCOC(=O)Cn1nc(-c2ccc(Cl)cc2)cc1N	10.3%
COc1ccc2c(c1)c(C(O)CN1CCN(Cc3ccc4c(c3)OCO4)CC1)c(C)n2C (stereo not drawn)	21.3%
CCc1ccc2[nH]c(=O)c(C(c3nnnn3CCOC)N3CCN(c4ccccc4F)CC3)cc2c1 (stereo not drawn)	-22%
Cn1c(=O)cc(SCC(=O)NCc2ccco2)c2ccccc21	-4.4%
COC(=O)CCC(=O)Nc1sc2c(c1C#N)CCCC2	-8%
CCC(=O)OCCn1c(=O)c2cc3c(=O)n(CCOC(=O)CC)c(=O)c3cc2c1=O	1.2%
CCOc1ccccc1OCC(=O)O	4.2%
COc1ccc(C2C(C(=O)NCCN3CCOCC3)c3ccccc3C(=O)N2C)cc1OC (stereo not drawn)	-4.3%
CN(c1ccc(C(=O)NCc2ccco2)cc1)S(C)(=O)=O	0.7%
CC(=O)N1CCc2cc(S(=O)(=O)CCC(=O)N3CCN(C(=O)c4ccco4)CC3)ccc21	1.6%
COC(=O)c1ccc(-c2nc3ccccc3o2)cc1	-9.2%
COc1ccccc1N1CCN(C(=O)c2ccc3nc(-c4ccco4)c(-c4ccco4)nc3c2)CC1	8.9%
Cc1ccccc1OCC(O)Cn1c(N2CCN(c3ccccc3)CC2)nc2c1c(=O)[nH]c(=O)n2C (stereo not drawn)	82.9% (active)
O=C(N1CCOCC1)N1CCN(c2ccccn2)CC1	-15.7%
Cc1cc2cc(CN(C(=O)C3CC3)C3CCCC3)c3nnnn3c2cc1C	-22.1%
CCN(CCNC(=O)C1CCCN(Cc2nc(-c3ccc(OC)cc3)oc2C)C1)c1ccccc1 (stereo not drawn)	67.8% (active)
COc1cc(OC)cc(C(=O)NC2CCN(Cc3nnnn3Cc3cccs3)CC2)c1	-7.1%
O=C1Nc2ccccc2C12OCC(COc1ccc(Cl)cc1)O2 (stereo not drawn)	30.3%
COCCn1c(C(C)C)nc2oc3ccccc3c(=O)c2c1=O	-9.4%
Cc1ccc(/C=c2\sc3nc(-c4ccccc4Br)nn3c2=O)o1	2.6%
